# ± gives the standard deviation of the averaged measurements.
# How the values were obtained:
# [1] = test system: DLD1; assay: cell viability (CellTiter-Glo) relative to plate median (fraction of plate median); higher = more viable cells; conditions: 5 µM; treatment time 24 h; reporter: 7TFP
# Method in brief: (§1)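 Colorectal cancer cell lines stably carrying lentiviral TCF/Wnt firefly luciferase reporters (7TFP or TCF4/Wnt) were plated in 384-well plates and, 24 h later, given library compounds at a final 5 µM for 24 h. Firefly luciferase or CellTiterGlo luminescence was read on parallel plates with a Tecan F500 reader. Each well's signal was normalised to the plate median in webcellHTS2 (additive, without log transformation). Values are the mean of two independent replicates.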
# [2] = test system: HCT116; assay: as above; conditions: 5 µM; treatment time 24 h; reporter: TCF4/Wnt
# Method in brief: as §1
# [3] = test system: SW480; assay: as above; conditions: 5 µM; treatment time 24 h; reporter: 7TFP
# Method in brief: as §1
# [4] = test system: DLD1; assay: TCF/Wnt firefly luciferase reporter signal relative to plate median (fraction of plate median); higher = higher Wnt reporter signal; conditions: 5 µM; treatment time 24 h; reporter: 7TFP
# Method in brief: as §1
# [5] = test system: SW480; assay: as above; conditions: 5 µM; treatment time 24 h; reporter: 7TFP
# Method in brief: as §1
# [6] = test system: DLD1; assay: cell viability (CellTiter-Glo) relative to plate median (fraction of plate median); higher = more viable cells; conditions: 10 µM, treatment time 24 h
# Method in brief: (§2)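 In 384-well plates, colorectal cancer lines with stable lentiviral 7TFP or TCF4/Wnt firefly luciferase reporters were seeded and, 24 h later, given kinase inhibitor library compounds at a final 10 µM for 24 h. A Tecan F500 reader measured firefly luciferase on one plate and CellTiterGlo on a parallel plate. Reported figures are two-replicate means of well signals normalised to the plate median, computed additively in webcellHTS2 without log transformation.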
# [7] = test system: HCT116; assay: as above; conditions: 10 µM; treatment time 24 h; reporter: TCF4/Wnt
# Method in brief: as §2
# [8] = test system: SW480; assay: as above; conditions: 10 µM; treatment time 24 h; reporter: 7TFP
# Method in brief: as §2
# [9] = test system: DLD1; assay: TCF/Wnt firefly luciferase reporter signal relative to plate median (fraction of plate median); higher = higher Wnt reporter signal; conditions: 10 µM, treatment time 24 h
# Method in brief: as §2
# [10] = test system: HCT116; assay: as above; conditions: 10 µM; treatment time 24 h; reporter: TCF4/Wnt
# Method in brief: as §2
# [11] = test system: SW480; assay: as above; conditions: 10 µM; treatment time 24 h; reporter: 7TFP
# Method in brief: as §2
compound,measurement,setting,value
C[C@@H]1O[C@@H](O[C@H]2C[C@@H](O)[C@]3(CO)[C@H]4[C@H](O)C[C@]5(C)[C@@H](C6=CC(=O)OC6)CC[C@]5(O)[C@@H]4CC[C@]3(O)C2)[C@H](O)[C@H](O)[C@H]1O,cell viability,[1],0.99 ± 0.085
same,cell viability,[2],0.401 ± 0.29
same,cell viability,[3],1.02 ± 0.14
same,TCF/Wnt firefly luciferase reporter signal,[4],0.128 ± 0.13
same,TCF/Wnt firefly luciferase reporter signal,[5],0.146 ± 0.12
O=C1C[C@@H]2OCC=C3CN4CC[C@]56c7ccccc7N1[C@H]5[C@H]2[C@H]3C[C@H]46,cell viability,[1],1.06 ± 0.14
same,cell viability,[2],0.963 ± 0.015
same,cell viability,[3],1.05 ± 0.071
same,TCF/Wnt firefly luciferase reporter signal,[4],0.927 ± 0.044
same,TCF/Wnt firefly luciferase reporter signal,[5],0.997 ± 0.089
Cc1ccc(-c2nc3ccc(C)cn3c2CC(=O)N(C)C)cc1,cell viability,[1],1.02 ± 0.035
same,cell viability,[2],1.09 ± 0.16
same,cell viability,[3],0.955 ± 0.056
same,TCF/Wnt firefly luciferase reporter signal,[4],1.13 ± 0.085
same,TCF/Wnt firefly luciferase reporter signal,[5],0.988 ± 0.06
NC(N)=NOCC[C@H](N)C(=O)O,cell viability,[1],1.08 ± 0.092
same,cell viability,[2],1.03 ± 0.035
same,cell viability,[3],1.03 ± 0.035
same,TCF/Wnt firefly luciferase reporter signal,[4],1.05 ± 0.042
same,TCF/Wnt firefly luciferase reporter signal,[5],0.991 ± 0.013
O=C1CCC[C@@H]2[C@H]3C[C@@H](CN12)[C@@H]1CCCCN1C3.[O-][Cl+3]([O-])([O-])O,cell viability,[1],1.01 ± 0.024
same,cell viability,[2],0.956 ± 0.053
same,cell viability,[3],0.976 ± 0.021
same,TCF/Wnt firefly luciferase reporter signal,[4],0.922 ± 0.022
same,TCF/Wnt firefly luciferase reporter signal,[5],0.97 ± 0.018
O=C1C=CC(=O)c2ccccc21,cell viability,[1],0.9965 ± 0.005
same,cell viability,[2],1.05 ± 0.042
same,cell viability,[3],0.989 ± 0.12
same,TCF/Wnt firefly luciferase reporter signal,[4],1.13 ± 0.057
same,TCF/Wnt firefly luciferase reporter signal,[5],0.963 ± 0.047
CC(C)(C)c1cc(C=C(C#N)C#N)cc(Br)c1O,cell viability,[6]; reporter: 7TFP,0.79 ± 0.03
same,cell viability,[6]; reporter: TCF4/Wnt,0.804 ± 0.18
same,cell viability,[7],0.966 ± 0.16
same,cell viability,[8],0.91 ± 0.035
same,TCF/Wnt firefly luciferase reporter signal,[9]; reporter: 7TFP,1.2 ± 0.092
same,TCF/Wnt firefly luciferase reporter signal,[9]; reporter: TCF4/Wnt,1.07 ± 0.18
same,TCF/Wnt firefly luciferase reporter signal,[10],1.38 ± 0.25
same,TCF/Wnt firefly luciferase reporter signal,[11],1.3 ± 0.11
COC[C@H]1OC(=O)c2coc3c2[C@@]1(C)C1=C(C3=O)[C@@H]2CCC(=O)[C@@]2(C)C[C@H]1OC(C)=O [Wortmannin],cell viability,[6]; reporter: 7TFP,0.844 ± 0.016
same,cell viability,[6]; reporter: TCF4/Wnt,0.8345 ± 0.0064
same,cell viability,[7],0.733 ± 0.091
same,cell viability,[8],0.963 ± 0.035
same,TCF/Wnt firefly luciferase reporter signal,[9]; reporter: 7TFP,0.662 ± 0.033
same,TCF/Wnt firefly luciferase reporter signal,[9]; reporter: TCF4/Wnt,0.821 ± 0.059
same,TCF/Wnt firefly luciferase reporter signal,[10],0.699 ± 0.021
same,TCF/Wnt firefly luciferase reporter signal,[11],0.856 ± 0.54
C[C@H]1CC[C@]2(NC1)O[C@H]1C[C@H]3[C@@H]4CC[C@H]5C[C@@H](O)CC[C@]5(C)[C@H]4CC[C@]3(C)[C@H]1[C@@H]2C,cell viability,[1],0.956 ± 0.076
same,cell viability,[2],1.01 ± 0.052
same,cell viability,[3],0.988 ± 0.06
same,TCF/Wnt firefly luciferase reporter signal,[4],1.03 ± 0.035
same,TCF/Wnt firefly luciferase reporter signal,[5],1.09 ± 0.057
C[C@@H]1CC[C@H]2[C@@H](C)C(=O)O[C@@H]3O[C@@]4(C)CC[C@@H]1[C@]32OO4,cell viability,[1],1.04
same,cell viability,[2],1.09 ± 0.14
same,cell viability,[3],1.145 ± 0.0071
same,TCF/Wnt firefly luciferase reporter signal,[4],1 ± 0.023
same,TCF/Wnt firefly luciferase reporter signal,[5],0.984 ± 0.066
CCC(=O)O[C@H]1CC[C@H]2[C@@H]3CCC4=CC(=O)CC[C@]4(C)[C@H]3CC[C@]12C,cell viability,[1],1.02 ± 0.045
same,cell viability,[2],0.894 ± 0.06
same,cell viability,[3],1 ± 0.012
same,TCF/Wnt firefly luciferase reporter signal,[4],0.994 ± 0.17
same,TCF/Wnt firefly luciferase reporter signal,[5],0.99 ± 0.013
CC1(C)C(=O)C=C[C@@]2(C)C1=C(O)C(=O)[C@]1(C)[C@@H]2CC[C@@]2(C)[C@H](c3ccoc3)C[C@H]3O[C@]321,cell viability,[1],0.925 ± 0.029
same,cell viability,[2],1.13 ± 0.057
same,cell viability,[3],0.91 ± 0.034
same,TCF/Wnt firefly luciferase reporter signal,[4],0.986 ± 0.062
same,TCF/Wnt firefly luciferase reporter signal,[5],1.02 ± 0.055
C=C1C[C@@H]2[C@H](CC[C@]3(C)C(=O)CC[C@@H]23)[C@@]2(C)C=CC(=O)C=C12,cell viability,[1],1.03 ± 0.11
same,cell viability,[2],1.12 ± 0.05
same,cell viability,[3],1.02 ± 0.031
same,TCF/Wnt firefly luciferase reporter signal,[4],0.961 ± 0.17
same,TCF/Wnt firefly luciferase reporter signal,[5],1.02 ± 0.13
